{
  "source": "PubChem BioAssay AID720540",
  "about": "(National Center for Advancing Translational Sciences (NCATS), 2013)",
  "note": "About 460 (35%) of roughly 1,300 compounds were called active. Not shown: some 39% with an inconclusive outcome. Calls follow the shape of the dose curve; as a rule, active = well fitted inhibition curve with a large enough effect; inconclusive = small, poorly fitted or top-dose-only effect; inactive = flat fitted curve, though single readings scatter. This is one part of the list. Potency is read from the fitted curve at half-maximal effect.",
  "data": [
    {"molecular_target": "Protein phosphatase EYA2 (Homo sapiens) (UniProt O00167)", "sequence (O00167 whole entry, looked up)": "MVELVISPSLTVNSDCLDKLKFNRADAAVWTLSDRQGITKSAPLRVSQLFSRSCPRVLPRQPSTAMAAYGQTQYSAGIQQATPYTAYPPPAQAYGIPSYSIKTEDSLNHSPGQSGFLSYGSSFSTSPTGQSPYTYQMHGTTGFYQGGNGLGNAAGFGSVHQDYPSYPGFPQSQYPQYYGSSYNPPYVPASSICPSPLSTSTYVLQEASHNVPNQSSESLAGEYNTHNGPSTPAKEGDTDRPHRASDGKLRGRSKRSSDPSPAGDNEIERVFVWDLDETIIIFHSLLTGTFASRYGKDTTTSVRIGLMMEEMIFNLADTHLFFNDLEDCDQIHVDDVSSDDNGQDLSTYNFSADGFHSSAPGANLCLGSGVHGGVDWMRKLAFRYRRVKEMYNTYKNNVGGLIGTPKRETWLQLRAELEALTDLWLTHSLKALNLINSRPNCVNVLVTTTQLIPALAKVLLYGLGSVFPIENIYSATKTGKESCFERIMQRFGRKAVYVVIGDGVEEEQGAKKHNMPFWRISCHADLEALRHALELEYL", "test": "qHTS for Inhibitors of the Phosphatase Activity of Eya2: Confirmatory Assay for Cherry-picked Compounds; also: nearly all actives have a fitted effect of over 65% in size;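 as to activity change, negative = inhibition: 0% = DMSO wells and -100% = EGTA control giving full inhibition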", "conditions": "purified EYA2 phosphatase activity, qHTS confirmation; series mostly up to 46.1 µM; activity change, negative = inhibition: at the top concentration", "outline": "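Eya2 (0.2 uM working solution) preincubated 10 min at room temperature with compound in pH 7.5 HEPES buffer with MgCl2, BSA, DTT. OMFP added (50 uM working solution), 10 min more; fluorescence 485/525 nm, normalized to EGTA and DMSO.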", "values": [
      {"compound": "CCN(CC)c1ccc(/C=C2\\C=Cc3ccccc32)cc1", "Potency": "6.75 µM (active)"},
      {"compound": "Cc1cc(C)n2nc(SCCOc3ccccc3F)nc2n1", "Potency": "15.1 µM (active)"},
      {"compound": "O=C(Nc1ccc2nc(-c3ccco3)c(-c3ccco3)nc2c1)N1CCCC1", "Potency": "7.57 µM (active)"},
      {"compound": "O=S(=O)(Nc1nnc(-c2ccccc2)s1)c1ccc(Cl)cc1", "Potency": "15.1 µM (active)"},
      {"compound": "CNc1ccc(C=C2C=Cc3ccccc32)cc1", "Potency": "15.1 µM (active)"},
      {"compound": "COc1cc2c(cc1OC)-c1cc(Nc3ccc(C)cc3)nc(=O)n1CC2", "Potency": "5.36 µM (active)"},
      {"compound": "Cc1csc(NC(=O)CSc2ccc(-c3ccccn3)nn2)n1", "Potency": "4.26 µM (active)"},
      {"compound": "Cc1nn(-c2ccccc2)c2c1C(c1cccnc1)N1C=C(S(=O)(=O)N3CCCCC3)C=CC1=N2", "note": "(configuration not stated)", "activity change, negative = inhibition": "-26.3% (inactive)"},
      {"compound": "COc1ccc(Cc2nc3c4c(ncn3n2)Oc2ccc3ccccc3c2C4c2ccc(OC)c(OC)c2)cc1", "note": "(configuration not stated)", "activity change, negative = inhibition": "-18.2% (inactive)"},
      {"compound": "CCCCn1nc(C(=O)Nc2ccc3c(c2)OCO3)c2ccccc2c1=O", "Potency": "12 µM (active)"},
      {"compound": "COc1ccc2c(c1)-c1c(ssc1=S)C(C)(C)N2S(=O)(=O)c1ccc(C)cc1", "Potency": "16.9 µM (active)"},
      {"compound": "O=c1c2ccccc2c(C=Nc2cccc(S(=O)(=O)NC3=NCCCCC3)c2)c(O)n1Cc1ccccc1", "activity change, negative = inhibition": "-13.3% (inactive)"},
      {"compound": "CN(C)c1ccc(C(=C2C=CC(=[N+](C)C)C=C2)c2c(O)c(S(=O)(=O)[O-])cc3cc(S(=O)(=O)O)ccc23)cc1", "Potency": "7.57 µM (active)"},
      {"compound": "COc1ccc(S(=O)(=O)N2CCC3CC2c2cc(N4CCOCC4)ccc23)cc1", "note": "(configuration not stated)", "activity change, negative = inhibition": "17.1% (inactive)"},
      {"compound": "Cc1nc2c(C(=O)Nc3ccc(N4CCCC(O)C4)cc3)snc2c(=O)[nH]1", "note": "(configuration not stated)", "activity change, negative = inhibition": "-21.6% (inactive)"},
      {"compound": "Cc1ccc(S(=O)(=O)N2c3ccccc3-c3c(ssc3=S)C2(C)C)cc1", "Potency": "15.1 µM (active)"},
      {"compound": "CCCCC(=O)NC(c1cccc([N+](=O)[O-])c1)c1ccc2cccnc2c1O", "note": "(configuration not stated)", "Potency": "4.26 µM (active)"},
      {"compound": "Cc1ccc2cc(NC(=O)CC(CC(=O)O)c3ccccc3)ccc2n1", "note": "(configuration not stated)", "Potency": "19 µM (active)"},
      {"compound": "O=C(CSc1ccc(-c2ccccn2)nn1)N1CCCC1", "Potency": "12 µM (active)"},
      {"compound": "O=C(O)c1ccccc1NC(c1ccccc1)c1ccc2cccnc2c1O", "note": "(configuration not stated)", "Potency": "3.38 µM (active)"},
      {"compound": "COc1ccccc1NC(=O)C1=C(C)NC2=C(C(=O)CC(c3ccc(OC)c(OC)c3)C2)C1c1coc2ccccc2c1=O", "note": "(configuration not stated)", "Potency": "21.3 µM (active)"},
      {"compound": "Cc1cc(C(=O)O)ccc1-n1c(C)cc(C=C2C(=O)c3ccccc3C2=O)c1C", "activity change, negative = inhibition": "-8.67% (inactive)"},
      {"compound": "O=C(CSc1nnc2c(n1)[nH]c1ccccc12)Nc1ccc(S(=O)(=O)Nc2ncccn2)cc1", "Potency": "5.36 µM (active)"},
      {"compound": "COc1ccc(C(=O)C2CCCN(C(=O)c3cccc(N(C)C)c3)C2)cc1OC", "note": "(configuration not stated)", "activity change, negative = inhibition": "-24.1% (inactive)"},
      {"compound": "COc1ccc(CNC(=O)C2CCN(S(=O)(=O)c3ccc4nc5c(c(C(=O)O)c4c3)CCCC5)CC2)cc1", "Potency": "15.1 µM (active)"},
      {"compound": "COc1ccccc1Nc1cc(C)nc2c(C)ccc([N+](=O)[O-])c12", "Potency": "19 µM (active)"},
      {"compound": "COc1ccc(-n2c(SCC(=O)Nc3cc(C(=O)O)ccc3C)nc3ccccc3c2=O)cc1Cl", "Potency": "8.49 µM (active)"},
      {"compound": "O=C(CC1(O)C(=O)Nc2ccccc21)c1ccccc1", "note": "(configuration not stated)", "activity change, negative = inhibition": "0.66% (inactive)"},
      {"compound": "COc1ccc(N2CCN(C(c3ccco3)c3sc4nc(C)nn4c3O)CC2)cc1", "note": "(configuration not stated)", "activity change, negative = inhibition": "-27.1% (inactive)"},
      {"compound": "CC(=O)Nc1ccc(S(=O)(=O)O)c2cc(S(=O)(=O)O)c(N=Nc3ccc(N=Nc4ccc(S(=O)(=O)O)cc4)c4ccc(S(=O)(=O)O)cc34)c(O)c12", "Potency": "1.51 µM (active)"},
      {"compound": "COc1ccc(CNC(=O)c2sc(=O)n(Cc3cc(Cl)ccc3OC)c2C)cc1", "activity change, negative = inhibition": "-20.1% (inactive)"},
      {"compound": "COC(=O)c1ccccc1NC(=S)NC(=O)c1ccc(C)cc1", "Potency": "13.5 µM (active)"},
      {"compound": "O=S(=O)(O)c1ccc2c(N=Nc3ccc(S(=O)(=O)O)c4ccccc34)c(O)c(S(=O)(=O)O)cc2c1", "Potency": "7.57 µM (active)"},
      {"compound": "S=C(Nc1ccc2c(c1)OCCO2)Nc1ccc2c(c1)OCO2", "activity change, negative = inhibition": "-21.9% (inactive)"},
      {"compound": "Cc1cc(O)cc(O)c1/C=N/NC(=O)c1ccc2c(c1)OCCO2", "Potency": "7.57 µM (active)"},
      {"compound": "COc1ccc(N2CCN(Cc3cc4c(cc3Br)OCCO4)CC2)cc1", "Potency": "15.1 µM (active)"},
      {"compound": "N#Cc1c2nc3ccccc3nc2n2cc(NC(=O)c3ccc(F)cc3)ccc12", "Potency": "4.26 µM (active)"},
      {"compound": "CC1=CC(=O)Nc2ncccc2O1", "Potency": "19 µM (active)"},
      {"compound": "COc1ccc(NC(=O)c2ccc(COc3ccccc3)o2)c(OC)c1", "activity change, negative = inhibition": "-18.8% (inactive)"},
      {"compound": "CCOC(=O)CN1C(=O)/C(=C2\\SC(=S)N(NC(=O)c3cccnc3)C2=O)c2ccccc21", "Potency": "19 µM (active)"},
      {"compound": "CC(=O)c1ccc(NS(=O)(=O)c2cccc(C(=O)Nc3ccccc3C(=O)O)c2)cc1", "Potency": "15.1 µM (active)"},
      {"compound": "COC(=O)c1ccc(CSc2ccc3nnc(-c4ccccn4)n3n2)o1", "Potency": "16.9 µM (active)"},
      {"compound": "Cc1cc(=O)n2nc(N3CCCC(C(=O)Nc4ccc(C)c(C)c4)C3)sc2n1", "note": "(configuration not stated)", "activity change, negative = inhibition": "-29.7% (inactive)"},
      {"compound": "O=C(CSc1ccc2nnc(-c3ccccn3)n2n1)Nc1ccccc1F", "Potency": "12 µM (active)"},
      {"compound": "NC(=O)c1ccc(-c2nnc(Nc3ccc(S(N)(=O)=O)cc3)c3ccccc23)cc1", "Potency": "13.5 µM (active)"},
      {"compound": "O=C(O)c1c(Br)c(Br)c(Br)c(Br)c1C1c2ccc(O)cc2Oc2cc(O)ccc21", "Potency": "1.35 µM (active)"},
      {"compound": "Cc1cccc(C#Cc2ccccc2)n1", "activity change, negative = inhibition": "10.3% (inactive)"},
      {"compound": "CN(C)c1ccc(/C=C2\\C(Cl)=Cc3ccccc32)cc1", "Potency": "5.36 µM (active)"},
      {"compound": "Cc1ccc(CN2CCN(/N=C/c3ccc(C)s3)CC2)c(C)c1", "Potency": "15.1 µM (active)"},
      {"compound": "CC(C)(C)C(=O)[C@H]1[C@H](c2ccccc2)[C@@]2(N=C(c3ccccc3)OC2=O)C2c3ccccc3C=NN21", "note": "(some centres not stated)", "activity change, negative = inhibition": "-24.9% (inactive)"},
      {"compound": "CCOC(=O)c1ncccc1NC(=O)CC(=O)Nc1cccnc1C(=O)OCC", "Potency": "3.79 µM (active)"},
      {"compound": "O=C(Nc1ccc(-c2nc3cccnc3s2)cc1)C1CCCO1", "note": "(configuration not stated)", "activity change, negative = inhibition": "-24.1% (inactive)"},
      {"compound": "Cn1nc([N+](=O)[O-])nc1Sc1cccc2cccnc12", "Potency": "1.9 µM (active)"},
      {"compound": "c1ccc(-c2ccc(C3=Nn4c(nnc4-c4cc(-c5ccccc5)n[nH]4)SC3)cc2)cc1", "activity change, negative = inhibition": "-22.5% (inactive)"},
      {"compound": "COc1cc(NC(=O)CN2C(=O)CSc3ccc(S(=O)(=O)N4CCCC4)cc32)cc(OC)c1", "Potency": "5.36 µM (active)"},
      {"compound": "N#Cc1ccc(C(=O)N2CCC3CC2c2cc(-c4ccccc4)ccc23)cc1", "note": "(configuration not stated)", "activity change, negative = inhibition": "-24.4% (inactive)"},
      {"compound": "O=S(=O)(O)c1ccc(O)c2cc(Nc3ccccc3)ccc12", "Potency": "7.57 µM (active)"},
      {"compound": "CC1CCCCC1Nc1nc2ccc(Cl)cc2n2cnnc12", "note": "(configuration not stated)", "activity change, negative = inhibition": "-24% (inactive)"},
      {"compound": "CN(C)C(CNC(=O)c1ccc2c(c1)S(=O)(=O)c1ccccc1C2=O)c1ccco1", "note": "(configuration not stated)", "activity change, negative = inhibition": "-29.2% (inactive)"},
      {"compound": "CN(C)c1ccc(/C=C2\\C(=O)/C(=C/c3ccc(N(C)C)cc3)c3ccccc32)cc1", "Potency": "4.26 µM (active)"},
      {"compound": "CCOC(=O)N1CCN(S(=O)(=O)c2ccc(C(=O)NNc3nc4ccc(Cl)cc4s3)cc2)CC1", "activity change, negative = inhibition": "-26.1% (inactive)"},
      {"compound": "COc1cc([C@H]2Oc3cc([C@H]4Oc5cc(O)cc(O)c5C(=O)[C@@H]4O)ccc3O[C@@H]2CO)ccc1O", "activity change, negative = inhibition": "-19.7% (inactive)"},
      {"compound": "O=C(O)c1ccc(Nc2cnc3ccccc3n2)cc1", "activity change, negative = inhibition": "-19.6% (inactive)"},
      {"compound": "CN1C(=O)/C(=C2\\SC(=S)N(NC(=O)c3cccnc3)C2=O)c2ccccc21", "Potency": "9.53 µM (active)"},
      {"compound": "COc1ccc(C(NC(C)=O)c2ccc3cccnc3c2O)cc1OC", "note": "(configuration not stated)", "Potency": "1.69 µM (active)"},
      {"compound": "O=C(O)CSCc1nc2cccnc2n1C1CCCCC1", "activity change, negative = inhibition": "-11.2% (inactive)"},
      {"compound": "CC1CCc2c(sc(NC(=O)/C=C/c3cccs3)c2C(=O)O)C1", "note": "(configuration not stated)", "Potency": "19 µM (active)"},
      {"compound": "Cc1cc(C)c(NC(=O)CSc2ccc(-c3ccccn3)nn2)c(C)c1", "Potency": "6.75 µM (active)"},
      {"compound": "COc1ccc(-c2csc(-c3ccc(C(=O)O)cc3)n2)cc1", "activity change, negative = inhibition": "-19.6% (inactive)"},
      {"compound": "COC(=O)C(Sc1ccc(Cl)cc1)C1SC(=S)N(Cc2ccccc2)C1=O", "note": "(configuration not stated)", "activity change, negative = inhibition": "-27.9% (inactive)"},
      {"compound": "O=C(C1CCN(c2nnc(-n3cccc3)s2)CC1)N1CCOCC1", "activity change, negative = inhibition": "-6.36% (inactive)"},
      {"compound": "CC1CCC(=NNc2ccc(C(F)(F)F)cc2[N+](=O)[O-])CC1", "note": "(configuration not stated)", "Potency": "7.57 µM (active)"},
      {"compound": "Cc1cnc2c(C)cccc2c1/C=C/c1ccc(N(C)C)cc1", "Potency": "6.01 µM (active)"},
      {"compound": "CN(C)c1ccc(/C=C2\\C=Cc3ccccc32)cc1N", "Potency": "15.1 µM (active)"},
      {"compound": "Fc1ccc(-c2ccc(CNCc3ccccn3)o2)cc1", "Potency": "19 µM (active)"},
      {"compound": "Cc1cc(NC(=O)CS(=O)(=O)c2cn(Cc3cccc(Br)c3)c3ccccc23)no1", "activity change, negative = inhibition": "-26.3% (inactive)"},
      {"compound": "O=C(COC(=O)c1cc(-c2cccnc2)nc2ccccc12)Nc1ccc(F)cc1F", "activity change, negative = inhibition": "-21.4% (inactive)"},
      {"compound": "O=C(NC1=C(Nc2ccc(F)cc2)C(=O)c2ccccc2C1=O)c1ccc(Cl)cc1", "activity change, negative = inhibition": "-23.3% (inactive)"},
      {"compound": "O=C(Cc1ccccc1F)Nc1cccc(S(=O)(=O)N2CCCCC2)c1", "activity change, negative = inhibition": "-11.9% (inactive)"},
      {"compound": "CN(C)CCNc1ccc2ncn3c4ccc(O)cc4c(=O)c1c23", "Potency": "3.38 µM (active)"},
      {"compound": "Nc1ccccc1C(=O)NNc1c2ccccc2nc2ccccc12", "Potency": "8.49 µM (active)"},
      {"compound": "COCCNC(=O)c1cccc(OC2CCN(Cc3ccc(F)cc3OC)CC2)c1", "activity change, negative = inhibition": "-8.43% (inactive)"}
    ]}
  ]
}
